# Screening results: PubChem BioAssay, National Center for Advancing Translational Sciences (NCATS)
# NPC1 promoter act: NPC1 promoter activation. Huh7 NPC1 promoter luciferase reporter, 24 h. Potency, µM (titrated, usually from 9.22 µM), without a hit: top-dose activation, actives largely listed as activators. 320,000 tested, 2.4% active. AID 485313; note: % of control where 0% means no effect; nearly all actives have a fitted effect of over 60% in size
#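 Stable NPC1-promoter luciferase Huh7 line; cpd (DMSO) 24 h, 37 °C, 5% CO2; Amplite luciferase reagent 10 min RT; luminescence readout. qHTS format.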
# ELG1 genotoxic: genotoxicity induction in ELG1-luciferase HEK293T cells; AID 504466; HEK293T ELG1-luciferase reporter, luminescence, 16 h; 330,000 tested, 1.3% active; Potency, µM (top dose mostly 46 µM), for inactives: top-dose activity change, positive = activation, most hits filed as activators; note: % of control where 0% means no effect; nearly all actives have a fitted effect of over 60% in size
#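 Quantitative HTS format in 1536-well plates. HEK293T ELG1-luciferase reporter cells receive test compound and are incubated 16 hr at 37 °C, 5% CO2; ONE-Glo added, 30 min room temperature, then luminescence read.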
# SMN2 splice up: enhancers of SMN2 splice variant expression; HEK293 SMN2-luciferase splicing reporter, luminescence, 30-36 h; Potency, µM (top dose mostly 46.1 µM), for the others: at the top dose activity change, positive = activation, most hits filed as activators; 210,000 tested, 2.8% active; AID 1458; note: % of control where 0% means no effect; nearly all actives have a fitted effect of over 55% in size
#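 qHTS luciferase splicing reporter: luminescence rises when SMN2 exon 7 is included in transfected HEK293 cells. Compound exposure lasted 30-36 h at 37C, with 4.5 mM final sodium butyrate as control, followed by a ONE-Glo read.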
# KinaseGlo FLuc: counter-screen: inhibitors of Kinase-Glo firefly luciferase; Q27757; Kinase-Glo luciferase, ATP luminescence, 8 min; Potency, µM (highest dose often 38.3 µM), without a hit: top-dose activity change, negative = inhibition, actives largely listed as inhibitors; 200,000 tested, 0.28% active; note: % is set by controls: 0 for no effect and ±100 for the full control effect; nearly all actives have a fitted effect of over 60% in size
#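 Compound is pinned into ATP-containing buffer (10 uM ATP, imidazole pH 7.2, 7 mM MgCl2). Kinase-Glo luciferase reagent is then added. Light output is recorded following an 8-min room-temperature incubation.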
# Rab9 promoter act: Rab9 promoter activation | Potency, µM (highest dose often 9.22 µM), inactives show at the highest dose activation, negative = inhibition, most hits filed as activators | Huh7 Rab9 promoter-luciferase reporter, luminescence, 24 h | 320,000 tested, 2.8% active; note: % of control where 0% means no effect; nearly all actives have a fitted effect of over 60% in size
#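 Promoter activation is measured as luciferase luminescence in Huh7 cells stably transfected with a Rab9 promoter–luciferase construct, following 24 h compound exposure at 37 °C and 10 min reagent incubation at ambient temperature.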
# FLuc modulator: firefly luciferase modulation, counter-screen for miR-21 project. purified FLuc, Km substrates, luminescence inhibition. P08659. Potency, µM (top dose mostly 57.5 µM), inactives show at the highest dose activity change, negative = inhibition, usual class: inhibitors. 360,000 tested, 6.9% active;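 note: plate controls were vehicle for no effect and reference inhibitor for full effect; nearly all actives have a fitted effect of over 55% in size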
# Target sequence (P08659 whole entry, looked up): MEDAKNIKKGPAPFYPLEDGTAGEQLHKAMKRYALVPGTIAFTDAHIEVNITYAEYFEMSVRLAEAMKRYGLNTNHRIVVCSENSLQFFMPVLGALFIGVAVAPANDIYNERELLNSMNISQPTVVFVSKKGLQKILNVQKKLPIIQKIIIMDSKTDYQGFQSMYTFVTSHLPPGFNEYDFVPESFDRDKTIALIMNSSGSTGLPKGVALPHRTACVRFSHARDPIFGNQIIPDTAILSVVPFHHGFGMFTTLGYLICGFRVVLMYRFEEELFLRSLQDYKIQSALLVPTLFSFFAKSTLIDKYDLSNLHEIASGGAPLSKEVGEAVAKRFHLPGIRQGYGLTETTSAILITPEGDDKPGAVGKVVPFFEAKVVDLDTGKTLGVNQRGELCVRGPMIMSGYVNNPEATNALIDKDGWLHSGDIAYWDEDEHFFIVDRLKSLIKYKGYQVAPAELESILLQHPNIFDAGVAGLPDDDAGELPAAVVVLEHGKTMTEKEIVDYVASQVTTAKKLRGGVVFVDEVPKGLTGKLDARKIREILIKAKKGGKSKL
#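 Biochemical qHTS of compounds, final roughly 60 µM downward over six points, against 10 nM purified firefly luciferase using Km concentrations of substrates (10 uM D-luciferin, 10 uM ATP) in Tris acetate pH 7.5 buffer; luminescence output.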
# * marks the source's active call; other numbers are inactive results; ? = inconclusive; nt = no result shown; [ ] = another dose, or the depositor's remark. In the library only some 7.3% were active in any assay of this set; here they are far more common. Calls come from the whole dose curve; as a rule, active = well fitted curve in the direction sought with a large enough effect; inconclusive = small, poorly fitted or top-dose-only effect, or another doubt; inactive = no such curve, though single readings can be large; an effect the other way counts as inactive or inconclusive. Potency is the fitted concentration of half-maximal effect.
SMILES,NPC1 promoter act,ELG1 genotoxic,SMN2 splice up,KinaseGlo FLuc,Rab9 promoter act,FLuc modulator
CCOC(=O)C(C(C)=O)c1c(Br)c(O)c(O)c2c(C(=O)c3ccc(C)cc3)coc12 (stereo unspecified),-25%,7%,-4%,-5%,-14%,19µM*
CCn1cc(Br)c(C(=O)Nc2nccs2)n1,17%,16%,21%,-2%,14%,?
O=C(CCN1C(=O)S/C(=C/c2ccccc2)C1=O)Nc1ccc(C(=O)O)c(O)c1,22%,8%,nt,nt,24%,2.4µM*
CC(C)C(=O)Nc1sc2c(c1C#N)CCCCC2,21%,9%,12%,-1%,17%,?
Nc1ccc2oc(-c3cccc(Br)c3)nc2c1,1.1µM*,2µM*,14µM*,-6%,1.1µM*,2.7µM*
CCOC(=O)c1cc(-c2nnc(-c3ccc(Cl)cc3)o2)c(C)nc1C,0%,2%,-18%,2%,-3%,1%
O=C(NC1=NCCS1)c1ccccc1,21%,16%,nt,nt,23%,-18%
CCc1nnc(NS(=O)(=O)c2ccc(N=Cc3c(C)[nH]n(-c4ccc(C)c(C)c4)c3=O)cc2)s1,-1%,7%,?,2µM*,-2%,15µM*
COc1cnc(NS(=O)(=O)c2ccc(N)cc2)nc1,-5%,-1%,-9%,-3%,-1%,5%
CC(C)n1cnc2cc(NCc3ccco3)ccc21,?,21%,?,-1%,?,17µM*
Cc1ccc(C(=O)CNc2ccc(Br)cc2)cc1,20%,13%,5%,1%,14%,-19%
CCCC(=O)Nc1cc(-c2nc3ncccc3o2)ccc1C,2%,11%,6%,2%,-1%,-12%
COc1cccc(/C=C/C(=O)NNC(=O)c2ccco2)c1OC,?,?,nt,nt,4µM*,11µM*
COc1cccc(NC(=O)c2ccn(C)n2)c1,?,?,14µM*,?,2.8µM*,?
Cc1nc(-c2cccc(NC(=O)Cc3ccccc3)c2)cs1,-2%,-1%,3%,-2%,4%,?
Cc1ccc(C(=O)COC(=O)c2cccc([N+](=O)[O-])c2)s1,11%,10%,nt,nt,7%,4.8µM*
COc1ccc(/C=C/C(=O)c2ccc(Cl)s2)cc1O,-5%,?,-12%,-6%,6%,1.1µM*
Cc1csc(NC(=O)c2ccncc2)n1,-1%,1%,nt,nt,8%,?
COc1ccc(NC(=O)Nc2ccccc2F)cc1,0.56µM*,2.6µM*,11µM*,?,0.45µM*,3.4µM*
Cc1ccc(C(=O)CCS(=O)(=O)c2ccc(F)cc2)cc1,-4%,10%,nt,nt,5%,0.76µM*
CC(C)(C)c1ccc(NC(=O)c2ccc(=O)[nH]n2)cc1,0.71µM*,?,nt,nt,0.79µM*,3µM*
COc1ccc(NC(=O)CNC(c2ccccc2)c2ccccc2)cc1Cl,-4%,0%,nt,nt,-1%,1%
COc1cc(Br)cc(/C=N/NC(=O)Cc2ccc(C(F)(F)F)cc2[N+](=O)[O-])c1O,-2%,11%,-97%,2%,-11%,13%
CC(=O)N1N=C(c2ccc(C)cc2)OC1c1ccc(C)cc1 (stereo unspecified),?,18µM*,26%,7%,?,17µM*
O=C(Nc1ccccc1)C1CCCCC1,-1%,0%,nt,1%,-2%,-1%
Cc1ccc(-n2[nH]c(C)c(C=Nc3ccc(S(=O)(=O)Nc4nccs4)cc3)c2=O)cc1,-1%,4%,17%,?,-2%,?
CC(=O)c1cccc(N=Nc2c(C)[nH]c3ccccc23)c1,2%,6%,4%,-3%,4%,24µM*
COC(=O)c1cc(S(=O)(=O)NCC(C)c2ccccc2)cn1C (stereo unspecified),1%,-2%,nt,nt,3%,5%
CCc1ccccc1N(C)S(=O)(=O)c1cc(-c2cc(C)no2)ccc1OC,-7%,-3%[9.26 µM],nt,nt,-3%,5%
